The text below walks through data of PubChem BioAssay (EPA / NIEHS).

Results filed as inconclusive are left out. Activity calls are given as the source filed them. Rule for the calls: active = hit-call score of the fitted dose curve at least 0.9, where 1 is the maximum; inconclusive = response in the unintended direction; inactive = score below 0.9.

The target in the assay is Steroid hormone receptor ERR1 (Homo sapiens) (UniProt P11474). Briefly: ATG_ERRa_TRANS: Attagene TRANS-FACTORIAL HepG2 Assay for human Estrogen-Related Receptor alpha (ERRa) (AID 2282971). The note with it: HepG2 Attagene TRANS reporter, ERRa transactivation. Here is the method: ATG_TRANS is a cell-based, multiplexed-readout assay that uses HepG2, a human liver cell line, with measurements taken at 24 hours after chemical dosing in a 24-well plate.ATG_ERRa_TRANS is one of 30 assay component(s) measured or calculated from the ATG_TRANS assay. It is designed to make measurements of mRNA induction, a form of inducible reporter, as detected with fluorescence intensity signals by Reverse transcription polymerase chain reaction (RT-PCR) and Capillary electrophoresis technology.Data from the assay component ATG_ERRa_TRANS was analyzed into 1 assay endpoint. This assay endpoint, ATG_ERRa_TRANS, was analyzed in the positive analysis fitting direction relative to DMSO as the negative control and baseline of activity. Using a type of inducible reporter, measures of mRNA for gain-of-signal activity can be used to understand the reporter gene at the transcription factor-level as they relate to the gene ESRRA. Furthermore, this assay endpoint can be referred to as a primary readout, because this assay has produced multiple assay endpoints where this one serves a reporter gene function. To generalize the intended target to other relatable targets, this assay endpoint is annotated to the nuclear receptor intended target family, where the subfamily is steroidal.
Chain of Steroid hormone receptor ERR1 (Homo sapiens) (P11474 whole entry, looked up): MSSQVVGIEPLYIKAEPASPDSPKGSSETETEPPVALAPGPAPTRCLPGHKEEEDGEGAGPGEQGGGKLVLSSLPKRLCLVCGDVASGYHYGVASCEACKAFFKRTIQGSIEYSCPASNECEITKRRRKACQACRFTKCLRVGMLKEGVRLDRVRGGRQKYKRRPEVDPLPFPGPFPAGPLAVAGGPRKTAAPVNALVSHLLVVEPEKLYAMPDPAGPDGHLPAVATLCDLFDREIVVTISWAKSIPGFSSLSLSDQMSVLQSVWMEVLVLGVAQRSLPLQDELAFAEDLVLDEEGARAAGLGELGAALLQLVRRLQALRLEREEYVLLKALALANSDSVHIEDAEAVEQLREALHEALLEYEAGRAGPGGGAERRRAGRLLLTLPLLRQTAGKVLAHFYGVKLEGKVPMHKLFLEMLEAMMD
Human liver HepG2 cells are transiently transfected with multiple reporter transcription units (MRTUs) in 6-well plates using FuGene 6 reagent (Roche; 3 ml FuGene/1 mg DNA). The MRTU constructs are regulated by a cis-regulating element (promoter). […] A major difference between the CIS and TRANS system is that in CIS activities of endogenous TFs are measured, whereas the TRANS assay evaluates changes in activities of exogenous, chimeric NR-Gal4 proteins. […] At the end of 24 hour incubation, total RNA was isolated using TriZol reagent (Invitrogen). The isolated RNA is then reverse-transcribed using oligo(dT) primer and Mo-MLV reverse transcriptase (Invitrogen) with DNAse I (Ambion) treatment for 30 min. The one-tenth of the produced cDNA was amplified by PCR using Taq DNA polymerase (Invitrogen) and two reporter sequence-specific primers. The PCR products were fluorescently labeled by primer extension with 6-arboxyfluorescein (6-FAM) 5'-labeled reporter sequence-specific primer (2 min at 95 C, 20 s at 68 C and 10 min at 72 C) and these products were digested with 5U of HpaI (New England Biolabs) for 2h at 37 C. The fragments were purified using Qiaquick PCR columns (Qiagen), analyzed on an ABI 3130xL genetic analyzer (Applied Biosystems) with peak positions identified by using a set of X-rhodamine (ROX)-labeled MapMarker1000 molecular weight standards (BioVentures). The raw capillary electrophoresis data was processed using Attagraph software (Attagene).
In the case of `Oc1ccc(C2(c3ccc(O)cc3)c3ccccc3-c3ccccc32)cc1`, the result was inactive.

As for `Clc1ccc(-c2ccccc2)cc1`, the compound was called inactive. With `O=[N+]([O-])C=Cc1ccccc1`, the result was inactive. Then `[CH3][Sn]([CH3])([Cl])[Cl]`, with “inactive”; and `O=P1(NCCCl)OCCCN1CCCl` (stereo not drawn), with “inactive”. Then `COCC(=O)N(c1c(C)cccc1C)N1CCOC1=O`, with “inactive”. Then `CC1(C)[C@H](C(=O)O[C@H](C#N)c2cccc(Oc3ccccc3)c2)[C@@H]1C=C(Br)Br`, with “inactive”. On to `CC(Cc1ccc(C(C)(C)C)cc1)CN1C[C@@H](C)O[C@@H](C)C1` (stereo partly drawn), for which the outcome was inactive. In the case of `CCOC(=O)N(C)N=O`, the compound was called inactive. For `CC1(C)C(=O)NC(=O)NC1=O`, the outcome was inactive. `CC(C)(C)C(=O)CCl`: the compound was classed as inactive. In the case of `O=S(=O)(c1ccccc1)c1ccccc1`, the compound was classed as inactive. Regarding `CC1OC(C)OC(C)O1` (stereo not drawn), the outcome was inactive. Then `CC(C)CCCCCCCOP(=O)(Oc1ccccc1)Oc1ccccc1`, with “inactive”. For `Nc1ccccc1C(=O)OCCc1ccccc1`, the outcome was inactive.

On to `O=CNC(N1CCN(C(NC=O)C(Cl)(Cl)Cl)CC1)C(Cl)(Cl)Cl` (stereo not drawn), for which the result was inactive. On to `C[N+](=O)[O-]`, for which the result was inactive. As for `O=c1[nH]c(Cl)c(Cl)cc1Cl`, the compound was classed as inactive. In the case of `C#CC1(O)CCCCC1` it was “inactive”; in that of `ClC1=C(Cl)[C@]2(Cl)[C@@H]3[C@@H](Cl)[C@H](Cl)C[C@@H]3[C@@]1(Cl)C2(Cl)Cl`, “inactive”. In the case of `CC1CCC(=O)O1` (stereo not drawn) it was “inactive”; in that of `COc1cc(OC)c(OC)cc1C=O`, “inactive”. Take `Cl/C=C\CCl`: the result was inactive. Turning to `CCOC(=O)NC(=S)Nc1ccccc1NC(=S)NC(=O)OCC`, the compound was called inactive. `N#CC(c1ccccc1)c1ccccc1`: the outcome was inactive. `CCCCCCC1CCOC1=O` (stereo not drawn): the call was inactive. For `Cc1ccc(N(SC(F)(Cl)Cl)S(=O)(=O)N(C)C)cc1`, the compound was called inactive. In the case of `C=COCCCl` it was “inactive”; in that of `O=C=Nc1ccccc1`, “inactive”; in that of `CCNCC`, “inactive”. In the case of `Nc1ccc([N+](=O)[O-])cc1N`, the compound was called inactive.

For `CN(N=O)c1ccccc1`, the result was inactive. Then `S=c1[nH]c2ccccc2[nH]1`, with “inactive”; and `c1ccc(Nc2ccc3ccccc3c2)cc1`, with “inactive”; and `CC(C)COP(=O)(OCC(C)C)OCC(C)C`, with “inactive”.

In the case of `C=CC(=O)OCC(CC)CCCC` (stereo not drawn), the compound was called inactive. Then `N#Cc1cc(I)c(O)c(I)c1`, with “inactive”. With `COC(=O)COc1ccc(Cl)cc1Cl`, the compound was called inactive.
